# According to PubChem BioAssay (EPA / NIEHS):
# Inconclusive results are not listed. Activity calls are given as the source filed them. How the source made its calls, unless noted: active means hit-call score of the fitted dose curve at least 0.9, where 1 is the maximum; inactive means score below 0.9.
# How the values were obtained:
# [1] = biological target: Retinoic acid receptor RXR-alpha (Homo sapiens) (UniProt P19793); assay: ATG_RXRa_TRANS: Attagene TRANS-FACTORIAL HepG2 Assay for human Retinoid X Receptor alpha (RXRa) (AID 2283012; active means hit-call score of the fitted dose curve at least 0.9, where 1 is the maximum)
# In short: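 Transient transfection of human HepG2 with multiple GAL4-UAS reporter constructs; 24 h compound exposure; total RNA isolated, reverse-transcribed, PCR-amplified, 6-FAM labelled, HpaI-cut, resolved by capillary electrophoresis. Positive-direction fit versus DMSO.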
# [2] = biological target: human Retinoid X Receptor beta (RXRb), RXRB (gene 6257) (UniProt P28702); assay: ATG_RXRb_TRANS: Attagene TRANS-FACTORIAL HepG2 Assay for human Retinoid X Receptor beta (RXRb) (AID 2283013; active means hit-call score of the fitted dose curve at least 0.9, where 1 is the maximum)
# In short: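 Transfect HepG2 with GAL4-UAS multi-reporter constructs (chimeric NR-Gal4, TRANS format); dose compound 24 h; isolate RNA, RT-PCR, FAM primer extension, HpaI digest; quantify by capillary electrophoresis; positive direction vs DMSO.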
# [3] = read-out: E-selectin (Homo sapiens) (UniProt P16581); assay: BSK_3C_Eselectin: BioMAP Diversity Plus: 3C Assay for Eselectin Biomarker Activity (AID 2283015); details: primary human endothelial cells (HUVEC); actives raise or lower the signal;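 further: cell surface E-selectin protein quantified by ELISA 24 h after dosing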
# In short: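 E-selectin ELISA readout, fitted bidirectionally relative to DMSO, taken 24 h post-dosing in HUVEC cultures of the 3C system. Overt cytotoxicity tracked with sulforhodamine B staining of parallel wells.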
# [4] = read-out: Interleukin-1 alpha (IL1a), IL1A (gene 3552); assay: BSK_BE3C_IL1a: BioMAP Diversity Plus: BE3C Assay for Interleukin-1 alpha (IL1a) Biomarker Activity (AID 2283016); details: primary human bronchial epithelial cells; actives raise or lower the signal
# In short: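 BE3C primary human bronchial epithelium; cpd 24 h; IL-1a by ELISA; bidirectional fit vs DMSO; parallel SRB (0.1% SRB, 10% TCA fix, 560 nm) for cytotoxicity.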
# [5] = read-out: Monocyte Chemoattractant Protein-1 (MCP1), CCL2 (gene 6347); assay: BSK_3C_MCP1: BioMAP Diversity Plus: 3C Assay for Monocyte Chemoattractant Protein-1 (MCP1) Biomarker Activity (AID 2283017); details: primary human endothelial cells (HUVEC); actives raise or lower the signal
# In short: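 MCP-1 was measured by ELISA 24 h after dosing in primary HUVEC 3C cultures and fitted in both directions relative to DMSO; cytotoxicity was checked by SRB total-protein staining in parallel wells.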
# [6] = read-out: Monocyte Chemoattractant Protein-1 (MCP1), CCL2 (gene 6347); assay: BSK_4H_MCP1: BioMAP Diversity Plus: 4H Assay for Monocyte Chemoattractant Protein-1 (MCP1) Biomarker Activity (AID 2283018); details: primary human endothelial cells (HUVEC); actives raise or lower the signal
# In short: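 ELISA read-out of MCP-1 from human vascular endothelial primary cells taken at 24 hours after compound exposure. Activity was fitted in both directions relative to DMSO, which served as negative control.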
# [7] = read-out: Human Leukocyte Antigen - DR isotype (HLADR), HLA-DRA (gene 3122); assay: BSK_3C_HLADR: BioMAP Diversity Plus: 3C Assay for Human Leukocyte Antigen - DR isotype (HLADR) Biomarker Activity (AID 2283019); details: primary human endothelial cells (HUVEC); actives raise or lower the signal;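 on outcome: ELISA of cell-surface HLA-DR on HUVEC 24 h after dosing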
# In short: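 Bidirectional fitting against DMSO was applied to the HLA-DR ELISA signal from human umbilical vein endothelial cells, 24 h post-dose. Cytotoxicity came from parallel SRB total-protein staining; 3C proliferation was counted by SRB at 48 h.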
# [8] = read-out: Interleukin-8 (IL8), CXCL8 (gene 3576); assay: BSK_3C_IL8: BioMAP Diversity Plus: 3C Assay for Interleukin-8 (IL8) Biomarker Activity (AID 2283020); details: primary human endothelial cells (HUVEC); actives raise or lower the signal
# In short: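 ELISA read-out of IL-8 from human umbilical vein endothelium, measured 24 h after chemical dosing. Activity is expressed relative to DMSO negative control, with both increases and decreases fitted.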
# [9] = read-out: Monokine induced gamma interferon (MIG), CXCL9 (gene 4283); assay: BSK_3C_MIG: BioMAP Diversity Plus: 3C Assay for Monokine induced gamma interferon (MIG) Biomarker Activity (AID 2283021); details: primary human endothelial cells (HUVEC); actives raise or lower the signal
# In short: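 Read-out is ELISA detection of MIG on human umbilical vein endothelial cells, taken 24 h after dosing. Gain or loss of signal was scored relative to DMSO controls using bidirectional curve fitting.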
# [10] = biological target: human Vitamin D Receptor (VDR), VDR (gene 7421) (UniProt P11473); assay: ATG_VDR_TRANS: Attagene TRANS-FACTORIAL HepG2 Assay for human Vitamin D Receptor (VDR) (AID 2283022; active means hit-call score of the fitted dose curve at least 0.9, where 1 is the maximum)
# In short: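 Transactivation by an exogenous VDR-Gal4 chimera in transiently transfected HepG2 cells was measured as reporter transcript level 24 hours after chemical treatment. RT-PCR products were analysed by capillary electrophoresis and fitted in the positive direction relative to DMSO.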
# [11] = BSK_3C_SRB: Viability Assessment in the BioMAP Diversity Plus: 3C Assay (AID 2283023); details: primary human endothelial cells (HUVEC);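 further: fitted both ways against DMSO so a hit may be signal rise or drop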
# In short: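 Cytotoxicity readout in parallel HUVEC 3C cultures: after 24 h compound exposure, cells fixed with 10% TCA, stained with 0.1% SRB and read at 560 nm. Gain or loss relative to DMSO fitted.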
# [12] = read-out: Matrix Metallopeptidase 1 (MMP1), MMP1 (gene 4312); assay: BSK_BE3C_MMP1: BioMAP Diversity Plus: BE3C Assay for Matrix Metallopeptidase 1 (MMP1) Biomarker Activity (AID 2283024); details: primary human bronchial epithelial cells; actives raise or lower the signal
# In short: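 Human bronchial epithelial cells (BE3C system) exposed to compound for 24 h; MMP1 then quantified by ELISA. Activity was fitted in both directions relative to DMSO.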
# [13] = BSK_3C_Vis: BioMAP Diversity Plus: 3C Assay for Morphology Visualization (AID 2283025); details: primary human endothelial cells (HUVEC);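 further: fitted both ways so gain or loss versus DMSO counts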
# In short: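 Chemicals were added to primary human umbilical vein endothelium, cells were incubated 24 h, and morphology was then visualized by light microscopy. Gain or loss of signal was fitted bidirectionally relative to DMSO.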
# [14] = read-out: Pselectin, SELP (gene 6403); assay: BSK_4H_Pselectin: BioMAP Diversity Plus: 4H Assay for Pselectin Biomarker Activity (AID 2283026); details: primary human endothelial cells (HUVEC); actives raise or lower the signal
# In short: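 ELISA read-out of P-selectin on human umbilical vein endothelium after 24 h of dosing. Values derive from bidirectional fitting relative to DMSO. Parallel SRB protein staining flagged overt cytotoxicity.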
# [15] = BSK_4H_SRB: Viability Assessment in the BioMAP Diversity Plus: 4H Assay (AID 2283027); details: primary human endothelial cells (HUVEC);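 further: cells exposed to compound for 24 h before staining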
# In short: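 Human umbilical vein endothelial cells were dosed with chemical and, after 24 h, fixed with 10% TCA, stained with 0.1% sulforhodamine B, and read at 560 nm to give total protein as a cytotoxicity measure. Bidirectional fitting relative to DMSO control.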
# [16] = BSK_BE3C_SRB: Viability Assessment in the BioMAP Diversity Plus: BE3C Assay (AID 2283028); details: primary human bronchial epithelial cells
# In short: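 Cytotoxicity read-out: SRB (0.1%) staining of TCA-fixed (10%) human lung bronchial epithelial cells, absorbance 560 nm, 24 h post-dosing. Curves fitted both directions relative to DMSO.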
# [17] = read-out: Thrombomodulin, THBD (gene 7056); assay: BSK_3C_Thrombomodulin: BioMAP Diversity Plus: 3C Assay for Thrombomodulin Biomarker Activity (AID 2283029); details: primary human endothelial cells (HUVEC); actives raise or lower the signal
# In short: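 Read-out is ELISA of thrombomodulin on human umbilical vein endothelium 24 h after chemical dosing. Gain or loss of signal is scored relative to DMSO. Overt cytotoxicity is checked in parallel cultures by sulforhodamine B staining.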
# [18] = read-out: Urokinase-type plasminogen activator receptor (uPAR), PLAUR (gene 5329); assay: BSK_4H_uPAR: BioMAP Diversity Plus: 4H Assay for Urokinase-type plasminogen activator receptor (uPAR) Biomarker Activity (AID 2283030); details: primary human endothelial cells (HUVEC); actives raise or lower the signal
# In short: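 uPAR level read by ELISA on HUVEC cultures (BioMAP 4H) 24 h post-dosing, analyzed for gain or loss relative to DMSO. Parallel SRB staining assessed overt cytotoxicity.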
# [19] = read-out: Vascular endothelial growth factor receptor 2 (Homo sapiens) (UniProt P35968); assay: BSK_4H_VEGFRII: BioMAP Diversity Plus: 4H Assay for Vascular endothelial growth factor receptor 2 (VEGFR2) Biomarker Activity (AID 2283031); details: primary human endothelial cells (HUVEC); actives raise or lower the signal
# In short: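 Measured by ELISA after 24 h of compound treatment: VEGFR2 on primary human umbilical vein endothelial cells, fitted in both directions relative to DMSO. Parallel cultures received SRB staining (560 nm) for overt cytotoxicity.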
# Chain of E-selectin (Homo sapiens) (P16581 whole entry, looked up): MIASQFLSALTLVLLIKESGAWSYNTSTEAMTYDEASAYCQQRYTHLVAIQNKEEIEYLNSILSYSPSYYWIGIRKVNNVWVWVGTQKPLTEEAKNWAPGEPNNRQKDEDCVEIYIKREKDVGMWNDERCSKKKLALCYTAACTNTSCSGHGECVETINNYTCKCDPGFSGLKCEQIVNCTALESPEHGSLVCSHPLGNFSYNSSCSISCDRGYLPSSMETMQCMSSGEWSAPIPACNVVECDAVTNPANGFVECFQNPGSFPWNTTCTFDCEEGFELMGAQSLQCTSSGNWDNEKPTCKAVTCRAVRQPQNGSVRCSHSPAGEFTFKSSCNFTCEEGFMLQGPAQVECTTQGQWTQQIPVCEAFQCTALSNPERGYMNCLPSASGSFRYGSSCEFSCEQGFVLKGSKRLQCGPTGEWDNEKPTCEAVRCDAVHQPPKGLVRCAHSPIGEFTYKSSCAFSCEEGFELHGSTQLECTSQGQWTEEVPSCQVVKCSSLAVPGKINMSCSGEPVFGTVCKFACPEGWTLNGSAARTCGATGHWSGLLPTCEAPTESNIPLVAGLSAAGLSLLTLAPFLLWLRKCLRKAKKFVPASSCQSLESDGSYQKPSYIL
# Chain of Retinoic acid receptor RXR-alpha (Homo sapiens) (P19793 whole entry, looked up, the tested form may be a part): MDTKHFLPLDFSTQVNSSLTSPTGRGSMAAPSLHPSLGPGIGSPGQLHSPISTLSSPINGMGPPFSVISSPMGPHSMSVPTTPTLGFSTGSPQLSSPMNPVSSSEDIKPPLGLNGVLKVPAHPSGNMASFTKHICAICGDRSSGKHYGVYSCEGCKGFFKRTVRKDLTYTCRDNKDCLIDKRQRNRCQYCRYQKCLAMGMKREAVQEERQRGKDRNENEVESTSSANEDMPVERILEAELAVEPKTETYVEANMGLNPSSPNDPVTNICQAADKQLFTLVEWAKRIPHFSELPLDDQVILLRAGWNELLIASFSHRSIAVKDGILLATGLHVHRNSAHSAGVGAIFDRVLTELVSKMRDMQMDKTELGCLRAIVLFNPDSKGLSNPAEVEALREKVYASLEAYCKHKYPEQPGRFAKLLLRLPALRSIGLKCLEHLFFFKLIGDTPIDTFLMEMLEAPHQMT
# Chain of human Retinoid X Receptor beta (RXRb), RXRB (gene 6257) (P28702 whole entry, looked up, the tested form may be a part): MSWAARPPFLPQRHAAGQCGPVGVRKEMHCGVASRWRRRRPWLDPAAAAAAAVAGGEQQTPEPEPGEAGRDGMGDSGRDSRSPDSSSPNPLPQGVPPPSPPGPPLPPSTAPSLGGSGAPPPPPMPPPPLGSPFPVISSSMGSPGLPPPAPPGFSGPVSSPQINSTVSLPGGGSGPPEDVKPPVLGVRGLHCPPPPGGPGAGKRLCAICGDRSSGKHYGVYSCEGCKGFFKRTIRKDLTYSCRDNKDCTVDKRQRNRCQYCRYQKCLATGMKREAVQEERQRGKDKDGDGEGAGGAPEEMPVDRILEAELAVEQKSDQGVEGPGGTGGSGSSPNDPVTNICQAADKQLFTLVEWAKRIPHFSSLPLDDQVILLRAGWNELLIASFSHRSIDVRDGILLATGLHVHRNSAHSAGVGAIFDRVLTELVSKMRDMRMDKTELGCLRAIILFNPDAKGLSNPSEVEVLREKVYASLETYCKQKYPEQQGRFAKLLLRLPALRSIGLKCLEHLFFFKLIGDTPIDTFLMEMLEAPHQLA
# Chain of human Vitamin D Receptor (VDR), VDR (gene 7421) (P11473 whole entry, looked up, the tested form may be a part): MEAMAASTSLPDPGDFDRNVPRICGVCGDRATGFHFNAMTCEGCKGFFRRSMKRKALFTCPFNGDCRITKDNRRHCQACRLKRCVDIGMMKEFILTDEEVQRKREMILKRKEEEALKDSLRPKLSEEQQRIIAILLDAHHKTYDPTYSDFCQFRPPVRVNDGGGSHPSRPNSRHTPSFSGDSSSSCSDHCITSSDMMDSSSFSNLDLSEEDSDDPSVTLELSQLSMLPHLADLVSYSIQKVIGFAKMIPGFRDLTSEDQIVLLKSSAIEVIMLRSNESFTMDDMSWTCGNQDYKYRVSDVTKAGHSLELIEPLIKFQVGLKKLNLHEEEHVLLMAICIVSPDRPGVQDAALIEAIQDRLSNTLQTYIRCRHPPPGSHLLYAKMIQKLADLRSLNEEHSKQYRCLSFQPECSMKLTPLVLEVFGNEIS
compound,measurement,setting,value
CCOC(=O)C(C)Oc1ccc(Oc2nc3ccc(Cl)cc3o2)cc1 (centres undefined),outcome,[1],inactive
same,outcome,[2],inactive
same,outcome,[3],inactive
same,outcome,[4],inactive
same,AC50,[5],20 µM (active)
same,outcome,[6],inactive
same,AC50,[7],20 µM (active)
same,outcome,[8],inactive
same,outcome,[9],inactive
same,outcome,[10],inactive
same,outcome,[11],inactive
same,outcome,[12],inactive
same,outcome,[13],inactive
same,outcome,[14],inactive
same,outcome,[15],inactive
same,outcome,[16],inactive
same,outcome,[17],inactive
same,outcome,[18],inactive
same,outcome,[19],inactive
COC(=O)c1ccc(I)cc1S(=O)(=O)NC(=O)Nc1nc(C)nc(OC)n1,outcome,[3],inactive
same,outcome,[4],inactive
same,outcome,[5],inactive
same,outcome,[6],inactive
same,outcome,[7],inactive
same,outcome,[8],inactive
same,outcome,[9],inactive
same,outcome,[11],inactive
same,outcome,[12],inactive
same,outcome,[13],inactive
same,outcome,[14],inactive
same,outcome,[15],inactive
same,outcome,[16],inactive
same,outcome,[17],inactive
same,outcome,[18],inactive
same,outcome,[19],inactive
COC(=O)c1ccccc1C(=O)O,outcome,[3],inactive
same,outcome,[4],inactive
same,outcome,[5],inactive
same,outcome,[6],inactive
same,AC50,[7],9.98 µM (active)
same,outcome,[8],inactive
same,outcome,[9],inactive
same,outcome,[11],inactive
same,outcome,[12],inactive
same,outcome,[13],inactive
same,outcome,[14],inactive
same,outcome,[15],inactive
same,outcome,[16],inactive
same,outcome,[17],inactive
same,outcome,[18],inactive
same,outcome,[19],inactive
CCCOC(=O)c1ccc(C(=O)OCCC)nc1,outcome,[1],inactive
same,outcome,[2],inactive
same,outcome,[3],inactive
same,outcome,[4],inactive
same,outcome,[5],inactive
same,outcome,[6],inactive
same,outcome,[7],inactive
same,outcome,[8],inactive
same,outcome,[9],inactive
same,outcome,[11],inactive
same,outcome,[12],inactive
same,outcome,[13],inactive
same,outcome,[14],inactive
same,outcome,[15],inactive
same,outcome,[16],inactive
same,outcome,[17],inactive
same,outcome,[18],inactive
same,outcome,[19],inactive
